From PubChem BioAssay come the findings set out here.

Some of the results follow. Activity calls are given as the source filed them.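 The calls were made as follows, unless noted: active = mean inhibition above about 50% in the one-dose retest (limit read from the data); inactive = the rest.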 Some results are limits rather than exact numbers.

The target of experiment [1] is Sentrin-specific protease 8 (Homo sapiens) (UniProt Q96LD8). Description: human SENP8 peptidase blockers, hit retest – biochemical, luminescence, single concentration, confirmation (AID 488912;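 active = mean inhibition across replicates above about 50%, limit read from the data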). The following applies: Recombinant SENP8, Z-RLRGG-aminoluciferin luminescence, 60 min; at 12.5 µM; stronger effect = higher value.
Sequence of Sentrin-specific protease 8 (Homo sapiens) (Q96LD8 whole entry, looked up, the tested form may be a part): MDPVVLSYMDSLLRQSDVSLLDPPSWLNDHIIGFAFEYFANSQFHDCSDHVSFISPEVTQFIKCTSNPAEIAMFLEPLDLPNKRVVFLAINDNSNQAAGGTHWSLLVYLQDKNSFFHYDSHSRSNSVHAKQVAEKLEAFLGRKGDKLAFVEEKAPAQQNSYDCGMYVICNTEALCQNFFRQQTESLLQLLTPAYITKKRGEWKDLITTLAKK
Experiment [2] concerns the target Sentrin-specific protease 6 (Homo sapiens) (UniProt Q9GZR1). Description: inhibition of human SENP6 catalytic domain – biochemical, luminescence, single concentration, confirmation (AID 488915). The conditions noted are these: recombinant SENP6, Z-RLRGG-aminoluciferin luminescence; at 12.5 µM; stronger effect = higher value.
Experiment [3] addresses Sentrin-specific protease 7 (Homo sapiens) (UniProt Q9BQF6). Description: human SENP7 peptidase blockers, hit retest – biochemical, luminescence, single concentration, confirmation (AID 488917). The conditions noted are these: recombinant SENP7, Z-RLRGG-aminoluciferin luminescence, 40 min; at 12.5 µM; stronger effect = higher value.
The target in the next experiment is Caspase-3 (Homo sapiens) (UniProt P42574). Description: human caspase-3 activity blockade, out-of-family – biochemical, single concentration, selectivity assay for SENP inhibitor project, confirmation (AID 488918;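 active = mean inhibition above about 50%, limit read from the data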;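 also: plate controls were enzyme with DMSO for no effect and wells without caspase-3 for full effect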). The following applies: purified caspase-3, Z-DEVD-aminoluciferin luminescence, 60 min; at 12.5 µM; stronger effect = higher value.
Sequence of Caspase-3 (Homo sapiens) (P42574 28-227 limits assumed): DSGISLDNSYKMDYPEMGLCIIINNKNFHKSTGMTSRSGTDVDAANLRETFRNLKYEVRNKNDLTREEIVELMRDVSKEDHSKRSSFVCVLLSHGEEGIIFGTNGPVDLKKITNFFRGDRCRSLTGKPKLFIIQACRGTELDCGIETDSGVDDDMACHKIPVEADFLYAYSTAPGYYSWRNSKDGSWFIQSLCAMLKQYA
A short description of experiment [4]: Ultra-Glo luciferase signal interference – biochemical, single concentration, SENP8 reaction pre-completed, artefact control for SENP inhibitor project, confirmation (AID 488919;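 active = mean inhibition above about 50% when retested at one dose, limit read from the data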;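 also: plate controls were DMSO wells with completed reaction for no effect and substrate without enzyme for full effect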). The conditions noted are these: Pre-incubated SENP8/Z-RLRGG-aminoluciferin, luciferase luminescence interference; at 12.5 µM; stronger effect = higher value.
The target in experiment [5] is Protein Mdm4 (Homo sapiens) + E3 ubiquitin-protein ligase Mdm2 (Homo sapiens) (UniProt O15151+Q00987). Description: human Mdm2/MdmX binding disruption – cell-based, luminescence, single concentration, set 2, confirmation (AID 504601;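 active = mean inhibition of the luminescence signal across two replicates at or above 26 percent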). The conditions noted are these: SaOS-2 split-luciferase Mdm2/MdmX complementation, at 8 µM, stronger effect = higher value.
Sequence of Protein Mdm4 (Homo sapiens) + E3 ubiquitin-protein ligase Mdm2 (Homo sapiens) (O15151 whole entry, looked up): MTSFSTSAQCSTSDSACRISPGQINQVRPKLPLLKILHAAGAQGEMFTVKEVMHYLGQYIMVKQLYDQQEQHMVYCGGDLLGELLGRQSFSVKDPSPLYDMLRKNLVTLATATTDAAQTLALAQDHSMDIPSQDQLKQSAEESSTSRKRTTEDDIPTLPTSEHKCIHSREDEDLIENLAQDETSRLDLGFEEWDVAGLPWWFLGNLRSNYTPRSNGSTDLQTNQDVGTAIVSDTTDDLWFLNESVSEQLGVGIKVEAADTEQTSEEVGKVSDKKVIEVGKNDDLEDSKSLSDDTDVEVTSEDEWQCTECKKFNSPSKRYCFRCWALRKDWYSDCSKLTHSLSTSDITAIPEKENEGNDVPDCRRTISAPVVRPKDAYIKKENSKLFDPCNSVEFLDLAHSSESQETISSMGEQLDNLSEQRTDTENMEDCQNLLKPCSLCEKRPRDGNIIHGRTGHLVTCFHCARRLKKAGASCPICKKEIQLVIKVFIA
Sequence of Protein Mdm4 (Homo sapiens) + E3 ubiquitin-protein ligase Mdm2 (Homo sapiens) (Q00987 whole entry, looked up): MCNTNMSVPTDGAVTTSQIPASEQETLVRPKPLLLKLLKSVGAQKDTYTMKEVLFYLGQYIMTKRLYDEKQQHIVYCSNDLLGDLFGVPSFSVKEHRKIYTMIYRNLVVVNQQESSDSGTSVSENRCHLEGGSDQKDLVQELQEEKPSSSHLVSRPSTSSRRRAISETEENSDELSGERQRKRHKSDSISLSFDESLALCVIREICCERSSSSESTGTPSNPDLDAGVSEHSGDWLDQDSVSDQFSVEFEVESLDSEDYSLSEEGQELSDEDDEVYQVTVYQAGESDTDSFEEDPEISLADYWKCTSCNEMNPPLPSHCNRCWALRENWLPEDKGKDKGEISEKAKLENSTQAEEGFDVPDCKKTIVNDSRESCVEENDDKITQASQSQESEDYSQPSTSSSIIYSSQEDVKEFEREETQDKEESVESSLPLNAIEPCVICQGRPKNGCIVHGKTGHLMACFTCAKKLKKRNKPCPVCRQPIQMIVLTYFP
Experiment [6] can be described thus: Brca1-Bard1 BiLC signal decrease – luminescence, single concentration, counter-screen for Mdm2/MdmX interaction inhibitor project, confirmation (AID 504668; call rule not given here). The conditions noted are these: Brca1/Bard1 bimolecular luciferase complementation counterscreen, at 8 µM, stronger effect = higher value. For orientation: A counterscreen serves to expose hits that act by an unwanted route or on another target.

Experiment [7] in a line: inhibition of PEG-3 promoter luciferase signal – cell-based, HeLa, luciferase reporter, single concentration, confirmation (AID 602417;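 active = at 20 µM dose, 40% or more inhibition averaged across four replicates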). The following applies: HeLa PEG-Prom luciferase reporter, luminescence, overnight; at 20 µM; stronger effect = higher value. Background: In a reporter assay the amount or activity of a reporter protein is the signal.
A short description of experiment [8]: HIF-2a driven luciferase blockers, single dose – luminescence, 786-0 RCC cells, confirmation (AID 651580;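 active = mean inhibition across four replicates of at least 40 percent at the single tested concentration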). The following applies: HIF-2a luciferase reporter luminescence, overnight, at 18.8 µM, stronger effect = higher value.
A short description of experiment [9]: HIF-1a luciferase reporter signal reduction – MiaPaCa-2 cells, single concentration, counter-screen for HIF-2a inhibitor project, confirmation (AID 651589;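 active = mean inhibition of the reporter signal across four replicates at the single tested dose of 50% or more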). The following applies: MiaPaCa-2 HIF-1a luciferase reporter, desferoxamine, overnight; at 18.8 µM; stronger effect = higher value.
The target in experiment [10] is PEG-3 (UniProt Q6IN02). Description: inhibition of PEG-3 promoter-driven reporter – cell-based, HeLa, luciferase, CREF/GAPDH counter-screen panel, dose response (AID 624167). The conditions noted are these: CREF/GAPDH counter-screens; HeLa PEG-Prom luciferase reporter, overnight, run 1, dose range 1, at 100 µM (top of the series) unless noted.
Sequence of PEG-3 (Q6IN02 whole entry, looked up): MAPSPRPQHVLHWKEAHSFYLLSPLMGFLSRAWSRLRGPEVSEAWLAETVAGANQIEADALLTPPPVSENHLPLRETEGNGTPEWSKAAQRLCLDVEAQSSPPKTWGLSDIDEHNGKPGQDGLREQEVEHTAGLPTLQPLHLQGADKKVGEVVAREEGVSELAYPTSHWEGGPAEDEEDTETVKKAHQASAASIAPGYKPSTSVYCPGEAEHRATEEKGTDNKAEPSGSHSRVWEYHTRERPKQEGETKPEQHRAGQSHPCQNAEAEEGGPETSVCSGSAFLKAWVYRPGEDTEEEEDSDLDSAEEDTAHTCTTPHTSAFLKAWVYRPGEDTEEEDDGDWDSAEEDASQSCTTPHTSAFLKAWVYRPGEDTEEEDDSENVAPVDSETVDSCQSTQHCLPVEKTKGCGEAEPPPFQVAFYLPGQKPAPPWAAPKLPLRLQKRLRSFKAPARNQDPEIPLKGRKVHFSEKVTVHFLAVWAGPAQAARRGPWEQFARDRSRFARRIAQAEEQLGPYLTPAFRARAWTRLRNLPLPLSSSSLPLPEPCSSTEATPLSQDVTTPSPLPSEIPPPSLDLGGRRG
For experiment [11], the target named is PEG-3 (UniProt Q6IN02). Described as above. The conditions noted are these: CREF/GAPDH counter-screens; HeLa PEG-Prom luciferase reporter, overnight, run 2, dose range 1, at 100 µM (top of the series) unless noted.
In experiment [12] the test system is Rat fibroblasts (CREF). The description is as above. The following applies: CREF/GAPDH counter-screens; run 1, dose range 1, at 100 µM (top of the series).
In experiment [13] the test system is Rat fibroblasts (CREF). The experiment is described as above. The conditions noted are these: CREF/GAPDH counter-screens; run 2, dose range 1, at 100 µM (top of the series).
Experiment [14] in a line: apoptosome-driven caspase-3 activation blockers – biochemical, fluorescence, DEVD-Rh110, 20 µM, confirmation (AID 504614;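 active = mean inhibition of at least 40% at 20 µM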;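 also: plate controls were DMSO wells for no effect and DEVD-CHO caspase inhibitor control wells for full effect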). The conditions noted are these: reconstituted apoptosome, caspase-3 DEVD-Rh110 fluorescence; at 20 µM; stronger effect = higher value.
Experiment [15] is described as follows: detection-step artefacts after completed caspase reaction – biochemical, fluorescence, Rh110, 20 µM, artefact control for Apaf-1 inhibitor project, confirmation (AID 504615;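 active = signal rise of 40% or more at 20 µM, treated as a fluorescence artifact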). The conditions noted are these: quenched caspase reaction, at 20 µM, stronger effect = higher value.
A short description of experiment [16]: fluorescence interference of Apaf-1 inhibitor hits, dose response, artefact control for Apaf-1 inhibitor project (AID 588538; call rule not given here). The following applies: fluorescence interference counterscreen, Apaf-1 assay format.
For experiment [17], the target named is Tumor necrosis factor receptor superfamily member 10B (Homo sapiens) (UniProt O14763). Description: viability loss of caspase-8 NB7 cells with TRAIL – with/without TRAIL, luminescence panel, confirmation (AID 651596; in the data active = activity above about 50%). The following applies: NB7 neuroblastoma + caspase-8, TRAIL sensitization, NB7 Caspase-8, with TRAIL, mean of runs, at 10 µM, stronger effect = higher value.
Sequence of Tumor necrosis factor receptor superfamily member 10B (Homo sapiens) (O14763 whole entry, looked up): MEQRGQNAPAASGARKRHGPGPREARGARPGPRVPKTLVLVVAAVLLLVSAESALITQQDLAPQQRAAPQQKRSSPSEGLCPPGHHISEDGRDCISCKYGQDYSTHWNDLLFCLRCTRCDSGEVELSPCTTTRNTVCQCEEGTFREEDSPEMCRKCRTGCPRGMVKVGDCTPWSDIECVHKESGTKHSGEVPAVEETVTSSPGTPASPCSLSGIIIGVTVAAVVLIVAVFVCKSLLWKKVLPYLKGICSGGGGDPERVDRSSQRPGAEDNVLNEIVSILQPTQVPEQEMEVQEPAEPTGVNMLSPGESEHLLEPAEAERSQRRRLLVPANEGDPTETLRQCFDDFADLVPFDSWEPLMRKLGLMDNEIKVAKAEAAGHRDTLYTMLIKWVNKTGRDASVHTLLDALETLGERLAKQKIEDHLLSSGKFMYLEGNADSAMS

Assay in experiment [18]: as above
The conditions noted are these: NB7 neuroblastoma + caspase-8, without TRAIL, NB7 Caspase-8, without TRAIL, mean of runs, at 10 µM.

Sequence of Sentrin-specific protease 6 (Homo sapiens) (Q9GZR1 628-1112 limits assumed): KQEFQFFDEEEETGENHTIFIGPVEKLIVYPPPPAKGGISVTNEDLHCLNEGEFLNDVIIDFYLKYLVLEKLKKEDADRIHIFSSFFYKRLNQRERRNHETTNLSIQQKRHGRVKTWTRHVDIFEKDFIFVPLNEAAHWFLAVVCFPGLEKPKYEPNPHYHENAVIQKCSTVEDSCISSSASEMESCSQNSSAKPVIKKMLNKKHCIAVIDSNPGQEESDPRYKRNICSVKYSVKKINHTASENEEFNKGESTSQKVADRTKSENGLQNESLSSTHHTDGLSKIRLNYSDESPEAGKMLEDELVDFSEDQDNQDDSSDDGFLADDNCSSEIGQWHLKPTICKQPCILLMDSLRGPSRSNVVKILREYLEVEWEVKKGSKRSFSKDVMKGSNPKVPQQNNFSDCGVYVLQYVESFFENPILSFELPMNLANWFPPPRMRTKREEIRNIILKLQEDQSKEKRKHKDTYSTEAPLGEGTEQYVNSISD
Sequence of Sentrin-specific protease 7 (Homo sapiens) (Q9BQF6 706-1050 limits assumed): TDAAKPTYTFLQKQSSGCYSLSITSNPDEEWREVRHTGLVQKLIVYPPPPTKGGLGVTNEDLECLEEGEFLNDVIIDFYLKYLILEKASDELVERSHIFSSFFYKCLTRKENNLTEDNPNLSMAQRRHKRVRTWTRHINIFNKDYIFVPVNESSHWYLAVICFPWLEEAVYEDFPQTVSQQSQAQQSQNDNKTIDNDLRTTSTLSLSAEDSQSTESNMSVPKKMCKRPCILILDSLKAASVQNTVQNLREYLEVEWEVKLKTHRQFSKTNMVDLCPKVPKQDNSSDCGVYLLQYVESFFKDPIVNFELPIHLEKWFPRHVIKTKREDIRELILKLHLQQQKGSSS

In general, inhibition refers to the change of the read-out against control, counted positive when it falls. Regarding `Cc1ccccc1C(=O)Nc1ccc(N2CCCCCC2)cc1`, the inhibition was 73.8% (active) in [1]; 72.6% (active) in experiment [2]; 91.7% (active) in [3]; 67.2% (active) with Caspase-3 (Homo sapiens); 51.9% (active) in experiment [4].

Consider `Cc1sc(NC(=O)c2ccc3ncsc3c2)c(C(N)=O)c1C`, for which the inhibition in [1] was -15.3% (inactive); in [2] it was -7.6% (inactive); in experiment [3], -2.8% (inactive); with Caspase-3 (Homo sapiens) it was 3.3% (inactive); in [4] it was -10.5% (inactive).

Regarding `COc1ccc(C(=O)Nc2ccc(C3(C#N)CCCC3)cc2)cc1OC`, the inhibition is 93% (active) in [1]; 93.6% (active) in experiment [2]; 101% (active) in experiment [3]; 91.9% (active) with Caspase-3 (Homo sapiens); 83.2% (active) in [4].

Consider `O=C(OCC(=O)N1CCN(c2ccccc2)CC1)c1ccc([N+](=O)[O-])s1`, for which the inhibition in [1] was 64.2% (active); in [2] it was 80.9% (active); in experiment [3], 25.4% (inactive); in the experiment with Caspase-3 (Homo sapiens) it was 8.3% (inactive); in [4], -3.3% (inactive).

As for `CCOC(=O)c1sc(NC(=O)c2ccncc2)nc1C`, the inhibition in [1] is 0.5% (inactive); in [2], 74.8% (active); in [3], 90.8% (active); with Caspase-3 (Homo sapiens), 84.4% (active); in experiment [4] it was 20% (inactive).

`Cc1ccn2cc(-c3nonc3C)cc2c1`: the inhibition in experiment [1] was 47.6% (inactive); in experiment [2], 77% (active); in experiment [3], 95.7% (active); with Caspase-3 (Homo sapiens) it was 73.7% (active); in experiment [4] it was 33% (inactive).

Turning to `CC(C)N(C(=O)Cn1cc(SCC(=O)N2CCCC2)c2ccccc21)C(C)C`, the inhibition is -29.2% (inactive) in [1]; -18.1% (inactive) in [2]; -8.3% (inactive) in experiment [3]; -6.3% (inactive) in the experiment with Caspase-3 (Homo sapiens); -6.7% (inactive) in experiment [4].

For `O=C(Nc1ncc([N+](=O)[O-])s1)C1COc2ccccc2O1` (centres undefined), the inhibition in experiment [1] is 98.8% (active); in [2] it was 99.8% (active); in experiment [3], 103% (active); with Caspase-3 (Homo sapiens), 98.4% (active); in experiment [4], 48.6% (inactive).

Consider `Fc1ccc2nc(N3CCCCC3)sc2c1`, for which the inhibition is 7.7% (inactive) in experiment [1]; 78.8% (active) in experiment [2]; 97.3% (active) in experiment [3]; 80.5% (active) in the experiment with Caspase-3 (Homo sapiens); 18.4% (inactive) in [4].

Turning to `O=C(CCCN1C(=O)/C(=C/c2ccccc2)SC1=S)Nc1ccc(O)cc1`, the inhibition in [5] was 80.2% (active).

`CN(c1ccc2nc3ccccc3c(=O)n2n1)C1CCCCC1`: the inhibition was 94.2% (active) in [1]; 94.5% (active) in experiment [2]; 101% (active) in [3]; 96.3% (active) with Caspase-3 (Homo sapiens); 77.2% (active) in [4]; 27.7% (active) in [6]. The inhibition was 78.8% (active) in experiment [7]; 91.2% (active) in experiment [8]; 97.8% (active) in experiment [9]; 98.5% with PEG-3 [10]; 86.2% with PEG-3 [11]; 98.4% in the experiment with Rat fibroblasts (CREF) [12]. In addition, the inhibition in the experiment with Rat fibroblasts (CREF) [13] came out at 98.9%.

A word on the IC50: it is the point on the concentration scale where inhibition reaches its midpoint. Consider `CCOC(=O)c1ccc(Nc2cc3ccccc3c(=O)[nH]2)cc1`, for which the inhibition in experiment [1] was 28.7% (inactive); in experiment [2], 63.5% (active); in [3], 31.6% (inactive); with Caspase-3 (Homo sapiens), 9.8% (inactive); in experiment [4] it was -2.7% (inactive); in [14], 62.4% (active). Besides, in experiment [15], the activation (fluorescence interference) was 11.7% (inactive). In [16], the IC50 was > 100 µM (inactive).

Regarding `O=C(CSC(=S)N1CCOCC1)c1ccccc1`, the inhibition in experiment [1] is 79.2% (active); in [2], 77.6% (active); in [3], 94.1% (active); with Caspase-3 (Homo sapiens), 88.1% (active); in [4], 77% (active). Besides, the activity worked out at 46.8% in [17] and 55.2% in experiment [18].

For the compound `O=C(/C=C/Sc1ncn[nH]1)c1ccc(Cl)cc1`, in experiment [5], the inhibition is 103% (active).

As to `CC(=O)c1ccc(S(=O)(=O)N2CCN(C(=O)/C=C/c3ccc4ccccc4n3)CC2)cc1`, the inhibition in experiment [5] was 85.2% (active).

With `CC(=O)N(C1=C(Cl)C(=O)c2ccccc2C1=O)c1ccc(C(=O)O)cc1`, the inhibition is 81.7% (active) in experiment [1]; 91% (active) in experiment [2]; 55.3% (active) in [3]; 6.3% (inactive) in the experiment with Caspase-3 (Homo sapiens); 4% (inactive) in experiment [4]; 95% (active) in experiment [14]. Besides, the activation (fluorescence interference) in experiment [15] was 9.87% (inactive). In addition, in experiment [16], the IC50 is > 100 µM (inactive).

In the case of `Cn1c(NC(=O)c2ccccc2)nc2ccccc21`, the inhibition in experiment [1] is 55.5% (active); in [2] it was 61.6% (active); in experiment [3], 89.8% (active); in the experiment with Caspase-3 (Homo sapiens), 83.7% (active); in experiment [4] it was 65.2% (active). Besides, the activity in experiment [17] was 50.4%; in experiment [18], 61.1%.

With `O=C(/C=C/c1ccc2c(c1)OCCO2)c1ccc(O)cc1`, the inhibition in experiment [1] is 68.6% (active); in experiment [2], 59% (active); in experiment [3], 72.1% (active); with Caspase-3 (Homo sapiens) it was 54.3% (active); in [4], 86.9% (active). Further, the activity was 41% in experiment [17] and 45.6% in experiment [18].

Take `Cc1cnc(NC(=O)c2ccccn2)s1`: the inhibition in [1] was 74.2% (active); in [2], 75.6% (active); in experiment [3], 92.3% (active); with Caspase-3 (Homo sapiens), 91.7% (active); in [4] it was 67.2% (active). The results for the activity in [17] and in experiment [18] were 63.5% and 64.5%, respectively.

As to `CC[C@]1(C(=O)OC)[C@H]2C(=O)N(Cc3ccccc3)C(=O)[C@H]2[C@H]2CN=C(SCc3ccc(Cl)cc3)N21`, in experiment [5], the inhibition is 103% (active).

For `CC(=O)Nc1cccc(C(=O)OCC(=O)c2ccc3c(c2)OCO3)c1`, the inhibition is 84.2% (active) in [1]; 83.1% (active) in experiment [2]; 51.3% (active) in experiment [3]; 85.2% (active) in the experiment with Caspase-3 (Homo sapiens); 80.8% (active) in experiment [4]. For the same compound, the activity in [17] was determined as 70.3%; in experiment [18] it was 60.6%.

With `COc1ccc(-c2cc3ccc(OCc4nn[nH]n4)cc3oc2=O)cc1`, the inhibition in [1] is 64% (active); in experiment [2], 63.1% (active); in experiment [3], 87.3% (active); with Caspase-3 (Homo sapiens), 66.2% (active); in experiment [4], 70.6% (active). For the same compound, the activity stood at 58.8% in experiment [17] and 56.2% in [18].

Turning to `O=C(Nc1ccccc1)c1ccc2c(c1)OCCCO2`, the inhibition in experiment [1] was 78.5% (active); in [2] it was 77.7% (active); in [3], 94.2% (active); in the experiment with Caspase-3 (Homo sapiens) it was 90% (active); in experiment [4] it was 81.9% (active). Moreover, the activity in [17] and in experiment [18] was 79.9% each time.

In the case of `Cc1cccc(NC(=O)/C=C/c2ccc3c(c2)OCO3)n1`, the inhibition in experiment [1] is 81.3% (active); in experiment [2], 81% (active); in experiment [3], 95.8% (active); with Caspase-3 (Homo sapiens) it was 87.1% (active); in experiment [4], 73% (active). The results for the activity in experiment [17] and in experiment [18] were 80.4% and 75.4%, respectively.
